Measurements as given in PubChem BioAssay (NCATS).
Records with an inconclusive call do not appear. Where a call stands in place of a potency, no number is given. Activity calls are given as the source filed them. The call rests on the fitted dose curve; in most records, active means well fitted cell-killing curve with a large enough effect; inconclusive means small, poorly fitted or top-dose-only effect, or effect the other way; inactive means no such curve, though single readings can be large or run the other way.

Assays:
[1] = Quantitative High-Throughput drug screen in 47 multiple myeloma cell lines against the NCATS MIPE library collection: FR4_PLB cell viability assay (AID 1918924; further: nearly all actives have a fitted effect of over 35% in size)
How it was run: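 Viability readout: CellTiter-Glo luminescence following 5 min room-temperature incubation with reagent. Prior exposure: 48 h, 37C, humidified 5% CO2, 500 cells per well.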

[2] = Quantitative High-Throughput drug screen in 47 multiple myeloma cell lines against the NCATS MIPE library collection: Delta47_JCRB cell viability assay (AID 1918925; further: nearly all actives have a fitted effect of over 45% in size)
How it was run: (§1)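 Inhibition of cell viability is measured here. Each line was plated at 500 cells per well, treated with MIPE 4.0 drugs, kept 48 hours at 37C, then assayed for ATP content by CellTiter-Glo luminescence.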

[3] = Quantitative High-Throughput drug screen in 47 multiple myeloma cell lines against the NCATS MIPE library collection: AMO1_DSMZ cell viability assay (AID 1918927; further: nearly all actives have a fitted effect of over 30% in size)
How it was run: as §1

[4] = Quantitative High-Throughput drug screen in 47 multiple myeloma cell lines against the NCATS MIPE library collection: EJM_DSMZ cell viability assay (AID 1918926; further: nearly all actives have a fitted effect of over 30% in size)
How it was run: as §1

[5] = Quantitative High-Throughput drug screen in 47 multiple myeloma cell lines against the NCATS MIPE library collection: ARP1_JJKsccF8 cell viability assay (AID 1918928; further: nearly all actives have a fitted effect of over 40% in size)
How it was run: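 Myeloma cells, 500 per well, were exposed to MIPE 4.0 drugs by pin transfer for 48 h at 37 °C, 5% CO2. Viability was read as ATP luminescence with CellTiter-Glo, normalised to DMSO-only (100%) and medium-only (0%) wells.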
Potency means the concentration at half of the fitted maximal effect.

| SMILES | Potency [1] | Potency [2] | Potency [3] | Potency [4] | Potency [5] |
| --- | --- | --- | --- | --- | --- |
| N#CC(=Cc1ccc(O)c(O)c1)C(=O)NCc1ccccc1 | 5.26 µM (active) | 1.66 µM (active) | inactive | – | – |
| Cc1cnn(C)c1C(=O)Nc1cc(Nc2ccc3c(C=Cc4ccccn4)n[nH]c3c2)ccc1F | 20.9 µM (active) | 8.33 µM (active) | 9.35 µM (active) | – | – |
| C[C@@]12C[C@@]3(O)O[C@@H](O1)[C@]1(COC(=O)c4ccccc4)[C@@H]3C[C@@]12O[C@@H]1O[C@H](CO)[C@@H](O)[C@H](O)[C@@H]1O | inactive | – | inactive | inactive | – |
| O=c1c(O)c(-c2ccc(O)c(O)c2)oc2cc(O)ccc12 | 20.9 µM (active) | 11.8 µM (active) | 10.5 µM (active) | – | – |
| C[C@@H](Oc1ccc2[nH]nc(C=Cc3cnn(CCO)c3)c2c1)c1c(Cl)cncc1Cl | 26.4 µM (active) | 0.469 µM (active) | inactive | – | 5.26 µM (active) |
| COc1ccnc2[nH]cc(C(=O)C(=O)N3CCN(C(=O)c4ccccc4)C[C@@H]3C)c12 | inactive | – | inactive | inactive | – |
| N#Cc1ccc(COC[C@H]2O[C@@H](n3c(NCc4ccc(Cl)c(Cl)c4)nc4c(N)ncnc43)[C@@H](O)[C@@H]2O)cc1 | 13.2 µM (active) | 16.6 µM (active) | – | – | 6.62 µM (active) |
| CC(C)(C)[N+]([O-])=Cc1ccc(S(=O)(=O)O)cc1S(=O)(=O)O | inactive | inactive | inactive | – | inactive |
| C=CC1=C(C(=O)O)N2C(=O)[C@@H](NC(=O)C(=NO)c3csc(N)n3)[C@H]2SC1 | inactive | inactive | – | – | inactive |
| O=C(NCc1ccccc1)[C@H](Cc1ccccc1)NC(=O)[C@@H]1O[C@@H]1C(=O)NCCc1ccc(O)cc1 | inactive | – | 20.9 µM (active) | 0.0833 µM (active) | – |
| C=CC[C@@H]1C=C(C)C[C@H](C)C[C@H](OC)[C@H]2O[C@@](O)(C(=O)C(=O)N3CCCC[C@H]3C(=O)O[C@H](C(C)=C[C@@H]3CC[C@H](O)[C@H](OC)C3)[C@@H](C)[C@@H](O)CC1=O)[C@@H](C)C[C@@H]2OC | 2.64 µM (active) | 1.87 µM (active) | 2.64 µM (active) | – | 2.09 µM (active) |
| Cc1onc(-c2ccccc2)c1C(=O)N[C@@H]1C(=O)N2[C@@H](C(=O)O)C(C)(C)S[C@@H]12 | inactive | – | inactive | inactive | – |
| CON=C(C(=O)N[C@@H]1C(=O)N2C(C(=O)O)=C(CSC(=O)c3ccco3)CS[C@H]12)c1csc(N)n1 | inactive | – | inactive | inactive | – |
| O=C(O)[C@H](CC(=O)N1C[C@@H]2CCCC[C@H]2C1)Cc1ccccc1 | inactive | inactive | – | – | inactive |
| O=C(Nc1nnc(-c2ccco2)o1)c1cc(-c2ccccc2)nc2ccccc12 | 23.5 µM (active) | 18.7 µM (active) | 9.35 µM (active) | – | – |
| NC1=N[C@H]2[C@H](CS[C@H]2CCCCC(=O)O)N1 | inactive | – | inactive | inactive | inactive |
| Cc1cc(-c2nnc3n2CCCCC3)c(C)n1-c1ccccc1 | inactive | inactive | inactive | – | inactive |
| O=c1[nH]c(=O)n([C@H]2C[C@@H](O)[C@@H](CO)O2)cc1F | 13.2 µM (active) | 18.7 µM (active) | 1.66 µM (active) | – | 5.26 µM (active) |
| O=C(C=Cc1ccc(CN(CCO)CCc2c[nH]c3ccccc23)cc1)NO | 0.0743 µM (active) | 0.105 µM (active) | 0.0935 µM (active) | – | 0.0833 µM (active) |
| COC(=O)[C@@H]1CC2=CC(=O)CC[C@]2(C)[C@@]23O[C@@H]2C[C@@]2(C)[C@H](CC[C@@]24CCC(=O)O4)[C@@H]13 | inactive | – | inactive | inactive | – |
| COc1cc(OC)c(C=CS(=O)(=O)Cc2ccc(OC)c(NCC(=O)O)c2)c(OC)c1 | 0.118 µM (active) | 0.148 µM (active) | 0.0332 µM (active) | – | 0.372 µM (active) |
| CC(C)OC(=O)[C@H](C)N[P@](=O)(OC[C@H]1O[C@@H](n2ccc(=O)[nH]c2=O)[C@](C)(F)[C@H]1O)Oc1ccccc1 | inactive | inactive | inactive | – | inactive |
| C[C@](Cc1c[nH]c2ccccc12)(NC(=O)OC1C2CC3CC(C2)CC1C3)C(=O)NC[C@H](NC(=O)CCC(=O)O)c1ccccc1 (some centres undefined) | inactive | – | – | inactive | – |
| O=S(=O)(O)CCSSCCS(=O)(=O)O | inactive | inactive | – | – | inactive |
| CN1CCCN(C(=O)c2cccc(-c3ccc(C=C4C(=O)Nc5ccc(Cl)cc54)o3)c2)CC1 | 26.4 µM (active) | 20.9 µM (active) | 7.43 µM (active) | – | – |
| CON=C(C(=O)N[C@@H]1C(=O)N2C(C(=O)O)=C(Cn3ccc(=N)n3CCO)CS[C@H]12)c1csc(N)n1 | inactive | – | inactive | inactive | – |
| CC(=O)C1=C(O)C=C2Oc3c(C(C)=O)c(O)c(C)c(O)c3C2(C)C1=O (centres undefined) | inactive | inactive | – | – | inactive |
